ATG4B inh – ATG4B (human) cysteine protease inhibition. inhibition, % at 8.33 µM. Q9Y4P1. AID 504462. ATG4B cleavage of LC3-PLA2, NBD-HPC fluorescence, 1 h. actives 0.51% (n = 340,000); in the data active = inhibition above about 40%
NadD inh – inhibitors of Staphylococcus aureus NadD; purified NadD enzyme, colorimetric absorbance read-out; AID 602399; actives 0.78% (n = 360,000); inhibition, % at 20 µM; in the data active = inhibition above about 26%
SUMO Mot1 rescue – SUMOylation pathway inhibition by Mot1-301 growth rescue; S. cerevisiae Mot1-301 growth rescue, ATP luminescence, 38.5C; percent above DMSO median, 100 means doubled; growth rescue, % at 18.8 µM; actives 1% (n = 320,000); AID 2716;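 active = every valid replicate shows activation above 250% relative to neutral control wells; inactive = the rest, any valid replicate at or below 250%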
Calb FLC – C. albicans growth modulation with fluconazole; growth inhibition, % (no concentration beside the values); C. albicans CaCi-2 (fluconazole-resistant clinical isolate) + fluconazole, Alamar Blue growth, 48 h; AID 1979; actives 0.57% (n = 300,000);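 active = growth inhibition above about 58% in most replicates, limit read from the data, passing the limit was not always enough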;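 note: all wells also contain fluconazole at 8 µg/ml as a sub-toxic cotreatment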
FAS-TE inh – inhibitors of human fatty acid synthase thioesterase domain. P49327. recombinant FAS-TE, OMFH fluorogenic substrate, fluorescence endpoint. inhibition, % at 15 µM. actives 0.67% (n = 360,000);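 active = compounds whose normalised, plate-corrected inhibition of enzyme fluorescence in the single-dose primary screen is 50% or more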
Target sequence (P49327 whole entry, looked up, the tested form may be a part): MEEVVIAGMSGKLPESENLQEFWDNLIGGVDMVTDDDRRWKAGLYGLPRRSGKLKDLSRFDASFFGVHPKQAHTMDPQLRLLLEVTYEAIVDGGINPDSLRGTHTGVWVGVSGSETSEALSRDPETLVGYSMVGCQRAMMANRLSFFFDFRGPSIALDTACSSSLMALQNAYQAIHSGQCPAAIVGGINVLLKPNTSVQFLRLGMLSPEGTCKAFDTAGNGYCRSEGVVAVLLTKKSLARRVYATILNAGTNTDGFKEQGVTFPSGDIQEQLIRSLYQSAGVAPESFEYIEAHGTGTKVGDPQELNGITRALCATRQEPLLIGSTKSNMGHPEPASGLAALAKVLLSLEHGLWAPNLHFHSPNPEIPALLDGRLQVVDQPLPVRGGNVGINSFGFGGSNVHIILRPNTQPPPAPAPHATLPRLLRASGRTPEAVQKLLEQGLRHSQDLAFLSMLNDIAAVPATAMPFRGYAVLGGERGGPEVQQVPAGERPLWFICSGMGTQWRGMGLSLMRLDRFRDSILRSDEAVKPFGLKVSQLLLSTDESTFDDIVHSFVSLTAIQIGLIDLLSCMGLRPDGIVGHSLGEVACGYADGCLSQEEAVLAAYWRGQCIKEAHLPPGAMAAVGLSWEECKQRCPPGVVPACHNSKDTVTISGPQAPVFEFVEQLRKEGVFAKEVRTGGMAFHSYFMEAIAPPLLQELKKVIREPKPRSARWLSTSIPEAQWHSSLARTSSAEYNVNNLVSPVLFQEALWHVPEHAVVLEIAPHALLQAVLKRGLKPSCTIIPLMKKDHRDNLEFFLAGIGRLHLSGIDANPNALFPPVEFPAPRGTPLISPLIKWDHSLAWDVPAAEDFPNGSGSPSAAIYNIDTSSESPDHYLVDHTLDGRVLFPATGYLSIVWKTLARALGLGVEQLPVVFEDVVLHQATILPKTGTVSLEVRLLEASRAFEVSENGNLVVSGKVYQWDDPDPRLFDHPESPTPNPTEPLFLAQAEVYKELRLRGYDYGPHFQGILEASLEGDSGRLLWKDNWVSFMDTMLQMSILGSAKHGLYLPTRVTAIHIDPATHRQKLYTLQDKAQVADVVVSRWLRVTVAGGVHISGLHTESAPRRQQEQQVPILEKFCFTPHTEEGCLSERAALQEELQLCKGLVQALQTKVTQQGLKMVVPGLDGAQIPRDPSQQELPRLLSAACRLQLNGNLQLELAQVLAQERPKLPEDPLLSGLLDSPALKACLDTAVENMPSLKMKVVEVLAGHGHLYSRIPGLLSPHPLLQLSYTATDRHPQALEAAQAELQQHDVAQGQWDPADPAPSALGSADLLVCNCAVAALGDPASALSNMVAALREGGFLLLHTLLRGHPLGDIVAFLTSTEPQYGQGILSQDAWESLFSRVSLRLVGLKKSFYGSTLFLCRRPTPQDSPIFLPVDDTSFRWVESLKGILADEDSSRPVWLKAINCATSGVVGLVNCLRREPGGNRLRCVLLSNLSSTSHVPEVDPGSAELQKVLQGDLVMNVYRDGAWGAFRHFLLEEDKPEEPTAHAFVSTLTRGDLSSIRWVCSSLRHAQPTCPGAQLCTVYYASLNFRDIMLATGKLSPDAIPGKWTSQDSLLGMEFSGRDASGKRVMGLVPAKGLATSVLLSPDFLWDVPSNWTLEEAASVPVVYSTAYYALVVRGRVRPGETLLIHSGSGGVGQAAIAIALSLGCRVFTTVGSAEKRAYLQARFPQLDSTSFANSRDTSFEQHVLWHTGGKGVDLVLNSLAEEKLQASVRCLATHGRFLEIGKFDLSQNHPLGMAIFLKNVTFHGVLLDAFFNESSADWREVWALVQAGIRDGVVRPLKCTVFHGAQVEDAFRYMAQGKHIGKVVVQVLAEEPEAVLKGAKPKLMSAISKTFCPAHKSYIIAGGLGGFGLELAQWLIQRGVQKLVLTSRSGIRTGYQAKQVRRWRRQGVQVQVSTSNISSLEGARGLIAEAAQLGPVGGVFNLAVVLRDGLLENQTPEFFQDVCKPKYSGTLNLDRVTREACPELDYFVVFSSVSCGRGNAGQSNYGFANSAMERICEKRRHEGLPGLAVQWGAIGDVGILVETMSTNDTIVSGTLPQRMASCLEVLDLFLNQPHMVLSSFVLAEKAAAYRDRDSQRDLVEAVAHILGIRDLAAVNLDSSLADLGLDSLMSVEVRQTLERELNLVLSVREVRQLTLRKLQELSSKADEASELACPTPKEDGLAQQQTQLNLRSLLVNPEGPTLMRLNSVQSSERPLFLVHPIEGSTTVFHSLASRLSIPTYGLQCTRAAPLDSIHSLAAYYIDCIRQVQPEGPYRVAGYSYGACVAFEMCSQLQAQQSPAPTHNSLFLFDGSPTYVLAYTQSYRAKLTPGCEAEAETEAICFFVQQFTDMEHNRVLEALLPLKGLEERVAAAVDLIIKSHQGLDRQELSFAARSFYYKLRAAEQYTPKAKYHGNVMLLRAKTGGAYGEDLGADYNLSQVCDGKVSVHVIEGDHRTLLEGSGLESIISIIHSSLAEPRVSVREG
FAS-TE inh conf – FAS thioesterase (human) inhibition, confirmation; inhibition, % at 15 µM; recombinant FAS-TE, OMFH fluorogenic substrate, fluorescence; shares compounds with FAS-TE inh; actives 45% (n = 2,300);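 active = compounds inhibiting the enzyme by at least 50% at 15 µM in any one of the replicates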
Large screens that a line does not name were inactive (follow-up assays come after a bar, where shown). Most compounds without a hit are left out; they make up all but 3.1% or so of the library.

CC1CCCN(C(=O)c2ccc3c(=O)n4nc(Nc5ccccc5)sc4nc3c2)C1 (stereo not given)	none (no result: ATG4B inh, SUMO Mot1 rescue, Calb FLC)
COc1ccc(C(CC(=O)Nc2cc([N+](=O)[O-])ccc2OC)c2ccccc2)cc1 (stereo not given)	FAS-TE inh 61.4 | FAS-TE inh conf 49.9
CC(C)c1ccc(NC(=O)c2cc([N+](=O)[O-])ccc2N2CCOCC2)cc1	FAS-TE inh 73.5 | FAS-TE inh conf inactive
O=c1[nH]c(-c2ccc3c(c2)OCO3)nc2c1sc(=S)n2-c1ccccc1	none
O=C(NN1C(=O)c2ccccc2NC1c1ccc([N+](=O)[O-])o1)c1ccccc1 (stereo not given)	FAS-TE inh 52.2 | FAS-TE inh conf inactive
COc1ccc(NC(=O)CN(C)C(=O)c2c(-c3ccccc3Cl)noc2C)cc1	none
CCc1noc(C)c1C(=O)Nc1nc(-c2cc(C)ccc2C)c(C)s1	none
O=C1CC(N2CCN(c3ccc(S(=O)(=O)N4CCOCC4)cc3)CC2)C(=O)N1Cc1ccccc1 (stereo not given)	Calb FLC inconclusive, FAS-TE inh 56 | FAS-TE inh conf 65
O=C(c1ccc([N+](=O)[O-])o1)N1CCN(Cc2ccccc2)CC1	none
CC(C)(C)c1ccc(OCCC(=O)OCC(=O)NC2CCCCC2)cc1	FAS-TE inh 56.6 | FAS-TE inh conf 54.8
CCNC(=S)NNC(=O)c1cc(-c2ccc(OCC)cc2)nc2ccccc12	none
CC(N)(C(=O)O)c1cccc(OCc2cccc(Cl)c2)c1 (stereo not given)	none
Cn1c(SCC(=O)NCCc2ccccc2)ncc(C(=O)Nc2ccc(F)cc2)c1=O	none
CCOC1=C2[C@H](c3cccc(Cl)c3)N(S(=O)(=O)c3ccc(C)cc3)C[C@H]2n2c(=O)n(-c3ccccc3)c(=O)n2C1	FAS-TE inh 69.5 (no result: ATG4B inh, SUMO Mot1 rescue, Calb FLC) | FAS-TE inh conf inactive
CN(C)S(=O)(=O)c1cccc(NC(=O)c2cc([N+](=O)[O-])ccc2N2CCCCC2)c1	FAS-TE inh 58.6 (no result: Calb FLC) | FAS-TE inh conf 55.5
CCCCCCCCN1C(=O)[C@H](CC(=O)N2CCSCC2)C[C@@]2(C(=O)OCC)CCCC=C12	none (no result: ATG4B inh, SUMO Mot1 rescue, Calb FLC)
O=C(CCNC(=O)c1ccc([N+](=O)[O-])cc1)NC1CCCCCC1	FAS-TE inh 63.4 (no result: Calb FLC) | FAS-TE inh conf 69.8
CC(C)(C)c1ccc(CC(=O)N2CCC2(C)C(=O)NCCC#N)cc1 (stereo not given)	none (no result: ATG4B inh, SUMO Mot1 rescue, Calb FLC)
O=C(Nc1nc2ccccc2s1)c1ccc(N2CCCCC2)c([N+](=O)[O-])c1	FAS-TE inh 54.4 | FAS-TE inh conf inactive
CCOC(=O)c1c(NC(=O)C(=O)N/N=C/c2ccc(OCC)cc2)sc2c1CCCCC2	none
CCc1nnc(NC(=O)CSc2nnc(-c3c[nH]c4ccccc34)n2C)s1	none
O=[N+]([O-])c1ccc(/C=N/Nc2nc(N3CCCCC3)nc(N3CCCCC3)n2)cc1	FAS-TE inh 53.9 | FAS-TE inh conf inactive
C[C@]12C(=O)N(c3cccc(F)c3)C(=O)N1[C@H]1c3ccccc3OC[C@@H]1[C@H]2c1ccccc1	FAS-TE inh 68 (no result: Calb FLC) | FAS-TE inh conf inactive
COCCN(Cc1cc2cc3c(cc2nc1Cl)OCO3)C(=O)c1ccc(C)cc1	none
C[C@]12C(=O)N(c3ccccc3)C(=O)N1[C@H]1c3ccccc3OC[C@@H]1[C@H]2c1ccccc1	FAS-TE inh 79 (no result: Calb FLC) | FAS-TE inh conf inactive
C[C@H]1CN([C@@H](C)CO)C(=O)CCCn2nncc2CO[C@@H]1CN(C)C(=O)c1ccc2ccn(C)c2c1	none (no result: ATG4B inh, SUMO Mot1 rescue, Calb FLC)
CN(Cc1ccco1)Cc1ccc(O)c2ncccc12	none (no result: Calb FLC)
O=C(/C=C/c1cccs1)c1cc(Cl)ccc1O	none
O=C(NCCC(=O)N(CCc1ccccc1)Cc1ccccc1)c1ccc([N+](=O)[O-])cc1	FAS-TE inh 61.2 | FAS-TE inh conf 42.1
CCc1nn(CC(=O)NCCCN2CCOCC2)c(=O)c2cc3c(OC)cccc3n12	none (no result: SUMO Mot1 rescue, Calb FLC)
O=[N+]([O-])c1cc(-c2csc(NCCc3nc4cc(C(F)(F)F)ccc4n3CCCO)n2)ccc1Cl	FAS-TE inh 80.6 | FAS-TE inh conf 69.9
O=C(Nc1ccc(F)cc1)c1ccc(CSc2ccc(Cl)cc2)o1	none
Cc1c([N+](=O)[O-])cnc(Sc2ccccc2)c1[N+](=O)[O-]	FAS-TE inh 60 | FAS-TE inh conf inactive
O=C(Cn1cc([N+](=O)[O-])ccc1=O)N1CCc2ccccc2C1	FAS-TE inh 67.0 (no result: Calb FLC) | FAS-TE inh conf 69.1
Cc1ccc(NC(=S)N=Nc2c(O)n(C)c3ccc(S(=O)(=O)N4CCOCC4)cc23)cc1C	NadD inh 31.1, FAS-TE inh 73.2 | FAS-TE inh conf inactive
C(=N\Nc1ccccc1)/c1ccc(N2CCOCC2)cc1	Calb FLC inconclusive
CC(=O)N1N=C(c2cccc([N+](=O)[O-])c2)OC1c1cccc(Br)c1 (stereo not given)	FAS-TE inh 53.9 | FAS-TE inh conf 60.1
O=C(Cc1c(F)cccc1Cl)NNC(=O)Nc1ccc2c(c1)OCO2	none
O=C(Nc1ccc(Cl)cc1)C(Cl)C(=O)c1ccccc1 (stereo not given)	FAS-TE inh 77 | FAS-TE inh conf 87
CSc1ccc(CN2C(=O)C(C)ON=C2c2ccccc2F)cc1 (stereo not given)	none (no result: ATG4B inh, SUMO Mot1 rescue, Calb FLC)
Cc1ccc(C(=O)c2cc([N+](=O)[O-])ccc2N2CCOCC2)cc1	none (no result: SUMO Mot1 rescue)
CN(CCc1ccccc1)C(=O)c1cccc(NC(=O)Cc2cccc(NC(=O)C3CCCN(S(=O)(=O)c4cccc([N+](=O)[O-])c4)C3)c2)c1 (stereo not given)	none (no result: SUMO Mot1 rescue, Calb FLC)
CC(C)C[C@H]1CNC(=S)N1C[C@H]1CCCN1C[C@H](Cc1ccccc1)N1C[C@H](CC(C)C)N(CCc2ccccc2)C1=S	none (no result: ATG4B inh, SUMO Mot1 rescue, Calb FLC)
COc1c(Cl)cc(Cl)cc1/C=N/NC(=O)c1nnn(-c2nonc2N)c1CN1CCC(C)CC1	none
CC(C)NC(=O)NC(=O)CSc1nnc(-c2c[nH]c3ccccc23)o1	none
c1ccc(CNc2ncnc3sccc23)cc1	none
C[C@]12C(=O)N(c3cccc(Cl)c3)C(=O)N1[C@@H]1c3ccccc3OC[C@@H]1[C@H]2c1ccccc1	FAS-TE inh 58 (no result: Calb FLC) | FAS-TE inh conf inactive
COc1ccc([N+](=O)[O-])cc1NC(=O)Cc1ccc(Cl)cc1	FAS-TE inh 80.6 | FAS-TE inh conf inactive
CN(c1ccccc1)S(=O)(=O)c1cccc(NC(=O)CCNC(=O)c2ccc([N+](=O)[O-])cc2)c1	FAS-TE inh 54.4 (no result: Calb FLC) | FAS-TE inh conf 61.5
Cc1nc2cc(C(F)(F)F)ccc2n1CCNc1nc(-c2ccc([N+](=O)[O-])c(Cl)c2)cs1	FAS-TE inh 52.2 | FAS-TE inh conf inactive
O=C(NNS(=O)(=O)c1ccc(Cl)cc1)c1cc(-c2ccccc2)nc2ccccc12	none
CC1=C(C(=O)N(C(C)C)C(C)C)CC(CC(=O)NC2CCCC2)C(=O)N1Cc1ccc(C(C)(C)C)cc1 (stereo not given)	none (no result: ATG4B inh, SUMO Mot1 rescue, Calb FLC)
Cc1ccc(CN2CC(=O)N3[C@H]4c5ccccc5OC[C@@H]4[C@H](c4ccccc4)[C@]3(C)C2=O)cc1	FAS-TE inh 51 (no result: Calb FLC) | FAS-TE inh conf inactive
CN(C(=O)c1cccc(NC(=O)Cc2ccc(NC(=O)C3CCCN(S(=O)(=O)c4cccc([N+](=O)[O-])c4)C3)cc2)c1)C1CCCCC1 (stereo not given)	FAS-TE inh 73 (no result: SUMO Mot1 rescue, Calb FLC) | FAS-TE inh conf inactive
O=C1CCCC2=C1C1(CCCC1)N=C(Nc1nc3ccccc3o1)N2	none (no result: ATG4B inh, SUMO Mot1 rescue, Calb FLC)

Source: PubChem BioAssay (several laboratories)
